This is an account of results in PubChem BioAssay.

Assay [1] can be described thus: HepG2 liver cancer cell viability effects, profiling panel, resazurin fluorescence, 24 h, PK04 Diversity Set (AID 1172). Also: test concentration not given here. To be noted: higher = more signal. A general note: Alamar Blue is a resazurin reagent that responds to reducing activity.
Assay [2] is described as follows: basal S. cerevisiae growth modulation, no modifier, primary screen, OD600, strain BY4716, 24 h, basal condition (AID 1173). The conditions noted are these: OD600, 24 h, higher = more signal, called active from +8 up or from −8 down.
Assay [3] can be described thus: MM1S myeloma cell viability, profiling panel, resazurin fluorescence, basal, 24 h, PK04 Diversity Set (AID 1174).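 Also: MM1S multiple myeloma cell line; test concentration not given here.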 To be noted: higher = more signal, called active from +8 up or from −8 down.
Assay [4] addresses Dihydroorotate dehydrogenase (quinone), mitochondrial (Plasmodium falciparum (isolate 3D7)) (UniProt Q08210). Briefly: PfDHODH enzyme inhibitors, primary screen, biochemical, C-terminal His tag, absorbance 600 nm (AID 1175).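 Also: recombinant parasite enzyme with a five histidine tag at its C terminus; test concentration not given here.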 The conditions noted are these: DCIP absorbance 600 nm, higher = more signal, called active from +8 up or from −8 down.
Assay [5] can be described thus: P. aeruginosa biofilm formation inhibitors, primary screen, strain PAO1, LB-PBS medium, absorbance 600 nm (AID 1176). Also: test concentration not given here. To be noted: P. aeruginosa PAO1 growth/biofilm, A600, 12 h; higher = more signal.
The nature of assay [6]: S. cerevisiae RM11-1a growth modifiers, primary screen, strain RM11-1a, OD600, basal, 24 h (AID 1177).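 Also: cultures grown under basal conditions with no added stressor; test concentration not given here.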 The conditions noted are these: OD600, 24 h, higher = more signal, called active from +8 up or from −8 down.
Assay [7] can be described thus: E. coli acrAB mutant growth effects, primary screen, E. coli filamentation inducers, strain DRC39, OD650, 24 h (AID 1178).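 Also: growth measured as culture turbidity by optical density at 650 nm; test concentration not given here.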 The conditions noted are these: higher = more signal, called active from +8 up or from −8 down.
The nature of assay [8]: E. coli acrAB mutant growth effects, primary screen, E. coli filamentation inducers, strain DRC39, OD650, 48 h (AID 1179).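 Also: screen aims at cell division blockers that make cells filament.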 To be noted: E. coli DRC39 delta-acrAB growth, higher = more signal, called active from +8 up or from −8 down.
The nature of assay [9]: RPMI8226 myeloma cell viability, profiling panel, resazurin fluorescence, basal, 24 h, PK04 Diversity Set (AID 1180).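 Also: RPMI8826 multiple myeloma cell line at 5000 cells per well; test concentration not given here.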 To be noted: higher = more signal.
Assay [10] has as its target E3 ubiquitin-protein ligase XIAP (Homo sapiens) (UniProt P98170). Kind of assay: XIAP binders, primary screen, biophysical, small-molecule microarray, fluorescence 635 nm (AID 1181).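 Also: score merges 667 nm emission and signal to noise over triplicate slides.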 To be noted: small-molecule microarray binding, higher = more signal.

Active and inactive are the calls of the source. Unless noted, no rule for the calls is given here.

Sequence of E3 ubiquitin-protein ligase XIAP (Homo sapiens) (P98170 whole entry, looked up): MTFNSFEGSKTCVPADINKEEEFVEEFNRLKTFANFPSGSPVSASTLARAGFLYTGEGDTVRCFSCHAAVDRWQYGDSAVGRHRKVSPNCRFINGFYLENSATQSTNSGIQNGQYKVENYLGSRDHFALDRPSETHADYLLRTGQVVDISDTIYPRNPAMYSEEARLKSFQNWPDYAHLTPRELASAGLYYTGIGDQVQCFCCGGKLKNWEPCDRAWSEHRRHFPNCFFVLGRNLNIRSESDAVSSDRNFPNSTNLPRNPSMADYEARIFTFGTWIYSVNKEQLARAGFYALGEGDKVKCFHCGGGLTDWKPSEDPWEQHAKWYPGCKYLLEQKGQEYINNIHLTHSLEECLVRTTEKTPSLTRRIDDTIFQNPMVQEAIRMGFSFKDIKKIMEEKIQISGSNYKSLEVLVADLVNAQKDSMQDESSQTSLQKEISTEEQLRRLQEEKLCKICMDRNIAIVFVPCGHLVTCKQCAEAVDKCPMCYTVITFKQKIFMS
Sequence of Dihydroorotate dehydrogenase (quinone), mitochondrial (Plasmodium falciparum (isolate 3D7)) (Q08210 whole entry, looked up): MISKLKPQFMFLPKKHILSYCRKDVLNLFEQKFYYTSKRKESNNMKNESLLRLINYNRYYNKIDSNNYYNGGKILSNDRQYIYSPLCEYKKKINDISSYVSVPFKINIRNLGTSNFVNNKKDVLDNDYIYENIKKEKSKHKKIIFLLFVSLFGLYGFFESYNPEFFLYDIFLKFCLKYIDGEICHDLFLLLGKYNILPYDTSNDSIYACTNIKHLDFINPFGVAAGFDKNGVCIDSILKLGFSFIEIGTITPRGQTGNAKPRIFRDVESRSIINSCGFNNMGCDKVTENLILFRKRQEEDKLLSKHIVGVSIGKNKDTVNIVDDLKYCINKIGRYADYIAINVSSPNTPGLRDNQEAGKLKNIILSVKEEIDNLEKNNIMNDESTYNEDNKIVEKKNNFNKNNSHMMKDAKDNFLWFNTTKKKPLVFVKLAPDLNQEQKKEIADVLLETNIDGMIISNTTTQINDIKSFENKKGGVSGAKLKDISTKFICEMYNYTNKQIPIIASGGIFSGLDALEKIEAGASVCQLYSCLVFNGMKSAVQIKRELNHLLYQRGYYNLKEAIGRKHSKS

For `CC1CC/C=C\[C@H]2OC34C=CCN(Cc5ccccc5)C(=O)[C@H]3N(CCCCCO)C(=O)[C@@H]4C2C(=O)O1` (stereo not given in full), the z-score in [1] was -0.0371; in assay [2], -0.308 (inactive); in assay [3] it was 0.521 (inactive); in [5], -0.565 (inactive); in assay [6], 0.0882 (inactive); in [7] it was 0.443 (inactive). Also, the results for the z-score in [8] and in [9] were 0.667 (inactive) and 0.461, respectively. The composite z-score in assay [4] is -0.419 (inactive); in [10], -0.0062.
In the case of `CN(C)C(=O)[C@]1(CCC(=O)OC(C)(C)C)N=C(c2ccc(OCCCO)cc2)O[C@@H]1c1ccccc1N=[N+]=[N-]`, the z-score in [1] is 1.49; in assay [2] it was 0.192 (inactive); in [3], -0.556 (inactive); in assay [5] it was -0.758 (inactive); in assay [6] it was 1.61 (inactive); in [7] it was 0.752 (inactive). In addition, the z-score is 0.701 (inactive) in assay [8] and 0.407 in [9]. Further, the composite z-score is 0.565 (inactive) in assay [4] and 0.0317 in assay [10].
For `O=C1C[C@]2(c3ccc([N+](=O)[O-])cc3)C(=O)N(CC(F)(F)F)c3cc(CO)ccc3[C@H]2N1CC12CC3CC(CC(C3)C1)C2`, the z-score in assay [1] was 0.961; in assay [2], 0.695 (inactive); in assay [3] it was -1.2 (inactive); in assay [5] it was 0.503 (inactive); in assay [6] it was -0.319 (inactive); in assay [7] it was 0.973 (inactive). The z-score in [8] is 0.672 (inactive); in assay [9], -0.157. The composite z-score in assay [4] is -3.73 (inactive); in assay [10], -0.222.
In the case of `C=CC[C@@H](OC(=O)Nc1ccc(OC)cc1)c1ccc(O)c2ccccc12`, the z-score in assay [1] was -1.07; in [2] it was -16.6 (active); in [3] it was -6.13 (inactive); in [5], 1.73 (inactive); in [6], -20.3 (active); in assay [7] it was 0.305 (inactive). Besides, the z-score in assay [8] was -0.473 (inactive); in assay [9] it was -4.48. Besides, the composite z-score in assay [4] is -7.4 (inactive); in assay [10], 0.0413.
For the molecule `Cc1ccccc1C(O)C1C=CC2C(=O)N(C)C(=O)C2N1Nc1ccccc1` (stereo not given), the z-score in assay [1] was -1.19; in assay [2], -0.532 (inactive); in assay [3], -1.32 (inactive); in assay [5], 1.07 (inactive); in assay [6] it was -0.547 (inactive); in assay [7], -0.688 (inactive). The z-score is -0.611 (inactive) in [8] and -1.61 in [9]. For the same molecule, the composite z-score in [4] is -0.513 (inactive); in [10], 0.179.
For the molecule `COC(=O)c1ccc(C23CC2(C(NP(=O)(c2ccccc2)c2ccccc2)c2ccccc2)C3)cc1` (stereo not given), the z-score in assay [1] is -0.402; in [2], -1.17 (inactive); in assay [3], -0.941 (inactive); in assay [5], 0.287 (inactive); in [6] it was -3.39 (inactive); in assay [7] it was -0.29 (inactive). Further, the z-score in [8] is -0.16 (inactive); in [9], -0.122. Also, the values for the composite z-score in [4] and in assay [10] were -1.13 (inactive) and -0.126, respectively.
With `CS(=O)(=O)CCOC(=O)C1=CC(CCCO)=CC(c2cccs2)N(Cc2cc3c(cc2Br)OCO3)C=C1C(=O)OCCS(C)(=O)=O` (stereo not given), the z-score is 1.13 in assay [1]; -2.65 (inactive) in [2]; 0.209 (inactive) in assay [3]; 0.142 (inactive) in [5]; 0.379 (inactive) in [6]; 0.571 (inactive) in assay [7]. For the same molecule, the z-score was 0.503 (inactive) in assay [8] and 0.0578 in assay [9]. Besides, the composite z-score was 0.359 (inactive) in assay [4] and 0.122 in [10].
Turning to `O=C1N(CCS(=O)(=O)c2ccccc2)c2ccccc2C[C@@]12COC(c1ccc(OCCCO)cc1)=N2`, the z-score is -0.73 in [1]; 1.3 (inactive) in assay [2]; -0.756 (inactive) in assay [3]; 0.603 (inactive) in assay [5]; 1.31 (inactive) in assay [6]; -0.0526 (inactive) in [7]. Also, the z-score in assay [8] was -0.726 (inactive); in assay [9], -0.816. Moreover, the composite z-score in assay [4] was 0.558 (inactive); in assay [10], 0.262.
Consider `[N-]=[N+]=Nc1ccccc1[C@H]1OC(c2ccc(OCCCO)cc2)=N[C@@]1(CCS(=O)(=O)c1ccccc1)C(=O)O`, for which the z-score in assay [1] was 0.181; in assay [2] it was -1.65 (inactive); in assay [3], 0.169 (inactive); in assay [5], -0.319 (inactive); in assay [6], -0.0777 (inactive); in assay [7], 2.08 (inactive). Further, the values for the z-score in assay [8] and in assay [9] were 0.499 (inactive) and 0.438, respectively. The composite z-score in assay [4] is 0.737 (inactive); in assay [10], 0.143.
For `COC(=O)[C@@]1(Cc2ccc(OC)cc2)[C@H]2c3cc(C(=O)N4CCCC4)n(CCc4c[nH]c5cc(F)ccc45)c3C[C@H]2CN1C(=O)c1ccccc1`, the z-score in assay [1] is -0.679; in [2] it was 1.15 (inactive); in assay [3], -0.502 (inactive); in assay [5], 0.964 (inactive); in assay [6], 0.473 (inactive); in [7] it was -0.29 (inactive). Also, the results for the z-score in [8] and in assay [9] were -0.141 (inactive) and -0.642, respectively. Besides, the composite z-score was 0.461 (inactive) in [4] and 0.172 in [10].
As for `COC(=O)C[C@@H]1C[C@H](C)[C@]2(O1)C(=O)N(Cc1ccccc1)c1ccc(NC(C)=O)cc12`, the z-score was -0.873 in assay [1]; -1.15 (inactive) in [2]; -1.19 (inactive) in [3]; -0.0582 (inactive) in assay [5]; 0.0057 (inactive) in assay [6]; -0.768 (inactive) in assay [7]. The z-score in assay [8] is -1.33 (inactive); in [9], -0.888. Also, the results for the composite z-score in assay [4] and in assay [10] were 0.281 (inactive) and 0.123, respectively.
Regarding `COc1ccc([Si](C)(C)[C@H]2[C@H](CCn3cc(CCO)nn3)O[C@@]3(C(=O)N(Cc4ccc(N5CCOC5=O)cc4)c4ccccc43)[C@@H]2C)cc1`, the z-score in assay [1] was -0.909; in [2], 0.93 (inactive); in assay [3], -2.57 (inactive); in [5] it was 0.802 (inactive); in assay [6], 1.22 (inactive); in assay [7], 0.864 (inactive). The z-score in [8] was 0.562 (inactive); in [9] it was -2.01. For the same molecule, the composite z-score is 0.604 (inactive) in assay [4] and 0.339 in [10].
For the molecule `COCCOC(=O)N1C(=O)[C@@]2(c3cc(C#CCC(C(=O)OC)C(=O)OC)ccc31)[C@H](c1ccccc1OCCO)N1[C@H](c3ccccc3)[C@H](c3ccccc3)OC(=O)[C@H]1[C@@H]2C(N)=O`, the z-score was -0.592 in assay [1]; 0.9 (inactive) in [2]; -9.3 (active) in assay [3]; 0.774 (inactive) in [5]; 1.97 (inactive) in [6]; 0.116 (inactive) in [7]. For the same molecule, the z-score in [8] was 0.857 (inactive); in [9] it was -7.24. Besides, the composite z-score in [4] was 0.47 (inactive); in [10], -0.0874.
